{"source": "the supplement of paper PMC4466140", "data": [{"molecular_target": "ScBbc1", "test": "SPOT peptide array binding signal intensity (averaged, normalized) (arbitrary units (background-subtracted, floor 0; scale differs between SH3 domains)); higher = stronger binding of the SH3 domain to the peptide", "method_in_brief": "(§1)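 Spot intensities were captured after detection with anti-GST antibody, an HRP-linked anti-mouse secondary and luminol, and quantified with Genespotter. The probes were GST-fused SH3 domains from four yeast species, produced in E. coli BL21(DE3), purified on glutathione Sepharose and incubated at 10 μg/ml overnight at 4°C on cellulose-bound synthetic 15-mer peptides with cysteines replaced by serines. Binding signal is the normalized, background-subtracted spot intensity averaged over replicates, and its arbitrary units differ between domains.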", "values": [{"binder": "TIRRRAPLSLLESHT", "SPOT peptide array binding signal intensity": 16.5}]}, {"molecular_target": "ScBem1-D1", "test": "SPOT peptide array binding signal intensity (averaged, normalized) (arbitrary units (background-subtracted, floor 0; scale differs between SH3 domains)); higher = stronger binding of the SH3 domain to the peptide", "method_in_brief": "as §1", "values": [{"binder": "TIRRRAPLSLLESHT", "SPOT peptide array binding signal intensity": 22.5}]}, {"molecular_target": "ScBzz1-D1", "test": "SPOT peptide array binding signal intensity (averaged, normalized) (arbitrary units (background-subtracted, floor 0; scale differs between SH3 domains)); higher = stronger binding of the SH3 domain to the peptide", "method_in_brief": "as §1", "values": [{"binder": "TIRRRAPLSLLESHT", "SPOT peptide array binding signal intensity": 11.5}]}, {"molecular_target": "ScBzz1-D2", "test": "SPOT peptide array binding signal intensity (averaged, normalized) (arbitrary units (background-subtracted, floor 0; scale differs between SH3 domains)); higher = stronger binding of the SH3 domain to the peptide", "method_in_brief": "as §1", "values": [{"binder": "TIRRRAPLSLLESHT", "SPOT peptide array binding signal intensity": 29.5}]}, {"molecular_target": "ScCyk3", "test": "SPOT peptide array binding signal intensity (averaged, normalized) (arbitrary units (background-subtracted, floor 0; scale differs between SH3 domains)); higher = stronger binding of the SH3 domain to the peptide", "method_in_brief": "as §1", "values": [{"binder": "TIRRRAPLSLLESHT", "SPOT peptide array binding signal intensity": 57.5}]}, {"molecular_target": "ScFus1", "test": "SPOT peptide array binding signal intensity (averaged, normalized) (arbitrary units (background-subtracted, floor 0; scale differs between SH3 domains)); higher = stronger binding of the SH3 domain to the peptide", "method_in_brief": "as §1", "values": [{"binder": "TIRRRAPLSLLESHT", "SPOT peptide array binding signal intensity": 731}]}, {"molecular_target": "ScHof1", "test": "SPOT peptide array binding signal intensity (averaged, normalized) (arbitrary units (background-subtracted, floor 0; scale differs between SH3 domains)); higher = stronger binding of the SH3 domain to the peptide", "method_in_brief": "as §1", "values": [{"binder": "TIRRRAPLSLLESHT", "SPOT peptide array binding signal intensity": 3.5}]}, {"molecular_target": "ScHse1", "test": "SPOT peptide array binding signal intensity (averaged, normalized) (arbitrary units (background-subtracted, floor 0; scale differs between SH3 domains)); higher = stronger binding of the SH3 domain to the peptide", "method_in_brief": "as §1", "values": [{"binder": "TIRRRAPLSLLESHT", "SPOT peptide array binding signal intensity": 2020}]}, {"molecular_target": "ScLsb1", "test": "SPOT peptide array binding signal intensity (averaged, normalized) (arbitrary units (background-subtracted, floor 0; scale differs between SH3 domains)); higher = stronger binding of the SH3 domain to the peptide", "method_in_brief": "as §1", "values": [{"binder": "TIRRRAPLSLLESHT", "SPOT peptide array binding signal intensity": 2}]}, {"molecular_target": "ScLsb2", "test": "SPOT peptide array binding signal intensity (averaged, normalized) (arbitrary units (background-subtracted, floor 0; scale differs between SH3 domains)); higher = stronger binding of the SH3 domain to the peptide", "method_in_brief": "as §1", "values": [{"binder": "TIRRRAPLSLLESHT", "SPOT peptide array binding signal intensity": "≤ 0"}]}, {"molecular_target": "ScLsb3", "test": "SPOT peptide array binding signal intensity (averaged, normalized) (arbitrary units (background-subtracted, floor 0; scale differs between SH3 domains)); higher = stronger binding of the SH3 domain to the peptide", "method_in_brief": "as §1", "values": [{"binder": "TIRRRAPLSLLESHT", "SPOT peptide array binding signal intensity": 272}]}, {"molecular_target": "ScLsb4", "test": "SPOT peptide array binding signal intensity (averaged, normalized) (arbitrary units (background-subtracted, floor 0; scale differs between SH3 domains)); higher = stronger binding of the SH3 domain to the peptide", "method_in_brief": "as §1", "values": [{"binder": "TIRRRAPLSLLESHT", "SPOT peptide array binding signal intensity": 8}]}, {"molecular_target": "ScMyo3", "test": "SPOT peptide array binding signal intensity (averaged, normalized) (arbitrary units (background-subtracted, floor 0; scale differs between SH3 domains)); higher = stronger binding of the SH3 domain to the peptide", "method_in_brief": "as §1", "values": [{"binder": "TIRRRAPLSLLESHT", "SPOT peptide array binding signal intensity": "≤ 0"}]}, {"molecular_target": "ScMyo5", "test": "SPOT peptide array binding signal intensity (averaged, normalized) (arbitrary units (background-subtracted, floor 0; scale differs between SH3 domains)); higher = stronger binding of the SH3 domain to the peptide", "method_in_brief": "as §1", "values": [{"binder": "TIRRRAPLSLLESHT", "SPOT peptide array binding signal intensity": 1}]}, {"molecular_target": "ScNbp2", "test": "SPOT peptide array binding signal intensity (averaged, normalized) (arbitrary units (background-subtracted, floor 0; scale differs between SH3 domains)); higher = stronger binding of the SH3 domain to the peptide", "method_in_brief": "as §1", "values": [{"binder": "TIRRRAPLSLLESHT", "SPOT peptide array binding signal intensity": 1320}]}, {"molecular_target": "ScPex13", "test": "SPOT peptide array binding signal intensity (averaged, normalized) (arbitrary units (background-subtracted, floor 0; scale differs between SH3 domains)); higher = stronger binding of the SH3 domain to the peptide", "method_in_brief": "as §1", "values": [{"binder": "TIRRRAPLSLLESHT", "SPOT peptide array binding signal intensity": 1}]}, {"molecular_target": "ScRvs167", "test": "SPOT peptide array binding signal intensity (averaged, normalized) (arbitrary units (background-subtracted, floor 0; scale differs between SH3 domains)); higher = stronger binding of the SH3 domain to the peptide", "method_in_brief": "as §1", "values": [{"binder": "TIRRRAPLSLLESHT", "SPOT peptide array binding signal intensity": 48.5}]}, {"molecular_target": "ScSho1", "test": "SPOT peptide array binding signal intensity (averaged, normalized) (arbitrary units (background-subtracted, floor 0; scale differs between SH3 domains)); higher = stronger binding of the SH3 domain to the peptide", "method_in_brief": "as §1", "values": [{"binder": "TIRRRAPLSLLESHT", "SPOT peptide array binding signal intensity": 1070}]}, {"molecular_target": "ScSla1-D1-D2", "test": "SPOT peptide array binding signal intensity (averaged, normalized) (arbitrary units (background-subtracted, floor 0; scale differs between SH3 domains)); higher = stronger binding of the SH3 domain to the peptide", "method_in_brief": "as §1", "values": [{"binder": "TIRRRAPLSLLESHT", "SPOT peptide array binding signal intensity": 337}]}, {"molecular_target": "ScSla1-D3", "test": "SPOT peptide array binding signal intensity (averaged, normalized) (arbitrary units (background-subtracted, floor 0; scale differs between SH3 domains)); higher = stronger binding of the SH3 domain to the peptide", "method_in_brief": "as §1", "values": [{"binder": "TIRRRAPLSLLESHT", "SPOT peptide array binding signal intensity": 0.5}]}, {"molecular_target": "SpAbp1-D1", "test": "SPOT peptide array binding signal intensity (averaged, normalized) (arbitrary units (background-subtracted, floor 0; scale differs between SH3 domains)); higher = stronger binding of the SH3 domain to the peptide", "method_in_brief": "as §1", "values": [{"binder": "TIRRRAPLSLLESHT", "SPOT peptide array binding signal intensity": 508}]}, {"molecular_target": "SpBbc1", "test": "SPOT peptide array binding signal intensity (averaged, normalized) (arbitrary units (background-subtracted, floor 0; scale differs between SH3 domains)); higher = stronger binding of the SH3 domain to the peptide", "method_in_brief": "as §1", "values": [{"binder": "TIRRRAPLSLLESHT", "SPOT peptide array binding signal intensity": 1}]}, {"molecular_target": "SpBzz1-D1", "test": "SPOT peptide array binding signal intensity (averaged, normalized) (arbitrary units (background-subtracted, floor 0; scale differs between SH3 domains)); higher = stronger binding of the SH3 domain to the peptide", "method_in_brief": "as §1", "values": [{"binder": "TIRRRAPLSLLESHT", "SPOT peptide array binding signal intensity": 106}]}, {"molecular_target": "SpBzz1-D2", "test": "SPOT peptide array binding signal intensity (averaged, normalized) (arbitrary units (background-subtracted, floor 0; scale differs between SH3 domains)); higher = stronger binding of the SH3 domain to the peptide", "method_in_brief": "as §1", "values": [{"binder": "TIRRRAPLSLLESHT", "SPOT peptide array binding signal intensity": "≤ 0"}]}, {"molecular_target": "SpCyk3", "test": "SPOT peptide array binding signal intensity (averaged, normalized) (arbitrary units (background-subtracted, floor 0; scale differs between SH3 domains)); higher = stronger binding of the SH3 domain to the peptide", "method_in_brief": "as §1", "values": [{"binder": "TIRRRAPLSLLESHT", "SPOT peptide array binding signal intensity": 2}]}, {"molecular_target": "SpHof1", "test": "SPOT peptide array binding signal intensity (averaged, normalized) (arbitrary units (background-subtracted, floor 0; scale differs between SH3 domains)); higher = stronger binding of the SH3 domain to the peptide", "method_in_brief": "as §1", "values": [{"binder": "TIRRRAPLSLLESHT", "SPOT peptide array binding signal intensity": 148}]}, {"molecular_target": "SpHof1-2", "test": "SPOT peptide array binding signal intensity (averaged, normalized) (arbitrary units (background-subtracted, floor 0; scale differs between SH3 domains)); higher = stronger binding of the SH3 domain to the peptide", "method_in_brief": "as §1", "values": [{"binder": "TIRRRAPLSLLESHT", "SPOT peptide array binding signal intensity": 3.5}]}, {"molecular_target": "SpHof1-3", "test": "SPOT peptide array binding signal intensity (averaged, normalized) (arbitrary units (background-subtracted, floor 0; scale differs between SH3 domains)); higher = stronger binding of the SH3 domain to the peptide", "method_in_brief": "as §1", "values": [{"binder": "TIRRRAPLSLLESHT", "SPOT peptide array binding signal intensity": 504}]}, {"molecular_target": "SpHse1", "test": "SPOT peptide array binding signal intensity (averaged, normalized) (arbitrary units (background-subtracted, floor 0; scale differs between SH3 domains)); higher = stronger binding of the SH3 domain to the peptide", "method_in_brief": "as §1", "values": [{"binder": "TIRRRAPLSLLESHT", "SPOT peptide array binding signal intensity": 598}]}, {"molecular_target": "SpLsb1", "test": "SPOT peptide array binding signal intensity (averaged, normalized) (arbitrary units (background-subtracted, floor 0; scale differs between SH3 domains)); higher = stronger binding of the SH3 domain to the peptide", "method_in_brief": "as §1", "values": [{"binder": "TIRRRAPLSLLESHT", "SPOT peptide array binding signal intensity": 3}]}, {"molecular_target": "SpLsb4", "test": "SPOT peptide array binding signal intensity (averaged, normalized) (arbitrary units (background-subtracted, floor 0; scale differs between SH3 domains)); higher = stronger binding of the SH3 domain to the peptide", "method_in_brief": "as §1", "values": [{"binder": "TIRRRAPLSLLESHT", "SPOT peptide array binding signal intensity": 135}]}, {"molecular_target": "SpMyo1", "test": "SPOT peptide array binding signal intensity (averaged, normalized) (arbitrary units (background-subtracted, floor 0; scale differs between SH3 domains)); higher = stronger binding of the SH3 domain to the peptide", "method_in_brief": "as §1", "values": [{"binder": "TIRRRAPLSLLESHT", "SPOT peptide array binding signal intensity": "≤ 0"}]}, {"molecular_target": "SpNbp2", "test": "SPOT peptide array binding signal intensity (averaged, normalized) (arbitrary units (background-subtracted, floor 0; scale differs between SH3 domains)); higher = stronger binding of the SH3 domain to the peptide", "method_in_brief": "as §1", "values": [{"binder": "TIRRRAPLSLLESHT", "SPOT peptide array binding signal intensity": 350}]}, {"molecular_target": "SpPex13", "test": "SPOT peptide array binding signal intensity (averaged, normalized) (arbitrary units (background-subtracted, floor 0; scale differs between SH3 domains)); higher = stronger binding of the SH3 domain to the peptide", "method_in_brief": "as §1", "values": [{"binder": "TIRRRAPLSLLESHT", "SPOT peptide array binding signal intensity": 7}]}, {"molecular_target": "SpRvs167", "test": "SPOT peptide array binding signal intensity (averaged, normalized) (arbitrary units (background-subtracted, floor 0; scale differs between SH3 domains)); higher = stronger binding of the SH3 domain to the peptide", "method_in_brief": "as §1", "values": [{"binder": "TIRRRAPLSLLESHT", "SPOT peptide array binding signal intensity": 6.33}]}, {"molecular_target": "SpSla1-D1-D2", "test": "SPOT peptide array binding signal intensity (averaged, normalized) (arbitrary units (background-subtracted, floor 0; scale differs between SH3 domains)); higher = stronger binding of the SH3 domain to the peptide", "method_in_brief": "as §1", "values": [{"binder": "TIRRRAPLSLLESHT", "SPOT peptide array binding signal intensity": 5}]}, {"molecular_target": "SpSla1-D3", "test": "SPOT peptide array binding signal intensity (averaged, normalized) (arbitrary units (background-subtracted, floor 0; scale differs between SH3 domains)); higher = stronger binding of the SH3 domain to the peptide", "method_in_brief": "as §1", "values": [{"binder": "TIRRRAPLSLLESHT", "SPOT peptide array binding signal intensity": 4.5}]}]}
